The record followed here is PubChem BioAssay (NCI).

Holding throughout (test): NCI-60 one-dose screen, 48 h (100 = growth as untreated, 0 = no growth, -100 = all killed)
Assay [1] has as its system T-47D breast.
Assay [2] concerns BT-549 breast.
The subject of assay [3] is MDA-MB-435 melanoma.
Assay [4] relates to SW-620 colon.
Assay [5] has as its system MCF7 breast. To be noted: 10 µM.
Assay [6] relates to HCT-116 colon.
Assay [7] has as its system KM12 colon.
Assay [8] relates to HCC-2998 colon.

Several values for one entry are separate records, joined by “and”; a condition that tells them apart may be missing. Identical values can stand only once. The panel holds about 83,000 compounds, 20% with a hit somewhere; the sample as a whole holds those more often.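 48-hour exposure, single concentration, 96-well plates; percent growth endpoint where 0 means no net growth. Active: below 10.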 Activity calls are given as the source filed them.

For the molecule `CCCCCCCCCCCCCCCCCCOCC(COP(=O)([O-])OCC[N+](C)(C)C)OC` (configuration not stated), the growth is 88% (inactive) in assay [1] (10 µM); 97.1% (inactive) in assay [2] (10 µM); 103% (inactive) in assay [3] (10 µM); 70.1% (inactive) in assay [4] (10 µM); 81.4% (inactive) in assay [5]; 65.1% (inactive) in assay [6] (10 µM). Besides, the growth in assay [7] (10 µM) is 29.7% (inactive).
On to `O=[N+]([O-])C1=C(c2ccccc2)SC=C(c2ccccc2)S1`, for which the growth in assay [1] (10 µM) was 51.9% (inactive); in assay [2] (10 µM), 55.3% (inactive); in assay [3] (10 µM) it was 75.3% (inactive); in assay [4] (10 µM), 62.5% (inactive); in assay [5], 51.6% (inactive); in assay [6] (10 µM), 67% (inactive). Further, the growth in assay [8] (10 µM) was 108% (inactive); in assay [7] (10 µM), 81.3% (inactive).
In the case of `O=c1ccn(C2CC(O)C(COC(c3ccccc3)(c3ccccc3)c3ccccc3)O2)c(=O)[nH]1` (configuration not stated), the growth in assay [1] (10 µM) is 84.7% (inactive); in assay [1] (100 µM), 25.7% (inactive); in assay [2] (10 µM), 84.2% (inactive); in assay [2] (100 µM), 13.9% (inactive); in assay [3] (10 µM), 76.1% (inactive); in assay [3] (100 µM) it was 45% (inactive). Further, the growth in assay [4] (10 µM) was 99.4% (inactive); in assay [4] (100 µM), 62.2% (inactive); in assay [6] (10 µM) it was 82.2% (inactive); in assay [6] (100 µM), 33.9% (inactive); in assay [8] (10 µM), 122% (inactive); in assay [8] (100 µM) it was 64.2% (inactive). For the same molecule, the growth in assay [7] (10 µM) was 90.4% (inactive); in assay [7] (100 µM), 40.3% (inactive).
`CC(=O)OCC(OC(C)=O)C(OC(C)=O)C(OC(C)=O)C(OC(C)=O)C(/C=N/Nc1ccccc1)=N/Nc1ccccc1` (configuration not stated): the growth in assay [3] (10 µM) is 65.6% (inactive); in assay [4] (10 µM) it was 49.7% (inactive); in assay [6] (10 µM), 64.1% (inactive); in assay [8] (10 µM) it was 91.2% (inactive); in assay [7] (10 µM) it was 45.3% (inactive).
As for `Cc1cc(NS(=O)(=O)c2ccc(N=Nc3cc(N=Nc4ccc(S(=O)(=O)Nc5cc(C)nc(C)n5)cc4)c4c(NC(=O)C(Cl)Cl)cccc4c3OC(=O)C(Cl)Cl)cc2)nc(C)n1` (tested in a mixture with another compound), the growth in assay [1] (10 µM) is 101% (inactive) and 87.1% (inactive); in assay [2] (10 µM) it was 111% (inactive) and 99.7% (inactive); in assay [3] (10 µM) it was 101% (inactive) and 111% (inactive); in assay [4] (10 µM), 122% (inactive) and 104% (inactive); in assay [6] (10 µM), 105% (inactive) and 95.2% (inactive); in assay [8] (10 µM), 107% (inactive) and 111% (inactive). Also, the growth in assay [7] (10 µM) is 107% (inactive) and 106% (inactive).
Turning to `NC(=O)SCC(=O)NNc1ccccc1`, the growth in assay [1] (10 µM) is 73.5% (inactive); in assay [2] (10 µM) it was 113% (inactive); in assay [3] (10 µM), 101% (inactive); in assay [4] (10 µM) it was 87.5% (inactive); in assay [6] (10 µM) it was 94.6% (inactive); in assay [8] (10 µM), 103% (inactive). Also, the growth in assay [7] (10 µM) was 81.3% (inactive).
With `COc1cccc2c1C(=O)c1c(O)c3c(c(O)c1C2=O)C[C@@](O)(C(C)=O)C[C@@H]3OC1CC(N)C(O)C(C)O1` (some centres not stated), the growth in assay [1] (10 µM) was -16.3% (active); in assay [2] (10 µM) it was -70.9% (active); in assay [3] (10 µM) it was -87.2% (active); in assay [4] (10 µM), -3.91% (active); in assay [6] (10 µM) it was -37.5% (active); in assay [8] (10 µM), -86% (active). Moreover, the growth in assay [7] (10 µM) was -8.88% (active).
As to `O=C1C=C(O)c2ccccc2C1=O.[Ag]`, the growth is 79.5% (inactive) in assay [1] (10 µM); 115% (inactive) in assay [2] (10 µM); 111% (inactive) in assay [3] (10 µM); 106% (inactive) in assay [4] (10 µM); 111% (inactive) in assay [6] (10 µM); 88.8% (inactive) in assay [8] (10 µM). Moreover, the growth in assay [7] (10 µM) was 96.4% (inactive).
As for `OCC1OC(n2cnc3c(=S)nc[nH]c32)C(O)C1O` (configuration not stated), the growth in assay [1] (10 µM) is 100% (inactive) and 57.7% (inactive); in assay [2] (10 µM), 105% (inactive) and 66.2% (inactive); in assay [3] (10 µM), 106% (inactive) and 35.3% (inactive); in assay [4] (10 µM), 104% (inactive) and 76.6% (inactive); in assay [6] (10 µM), 117% (inactive) and 39.8% (inactive); in assay [8] (10 µM), 100% (inactive) and 45.5% (inactive). In addition, the growth in assay [7] (10 µM) was 108% (inactive) and 60.4% (inactive).
For `CCCCCCCCCCCC[N+](C)(C)Cc1ccccc1`, the growth was 14.2% (inactive) in assay [1] (10 µM); -21.1% (active) in assay [2] (10 µM); 11.7% (inactive) in assay [3] (10 µM); 45.2% (inactive) in assay [4] (10 µM); 21.5% (inactive) in assay [6] (10 µM); 17.8% (inactive) in assay [8] (10 µM). The growth in assay [7] (10 µM) is -63.7% (active).
Turning to `COc1c(O)cc2oc3cc(O)c(CC=C(C)C)c(O)c3c(=O)c2c1CC=C(C)C`, the growth in assay [1] (10 µM) is 48% (inactive); in assay [2] (10 µM), 105% (inactive); in assay [3] (10 µM) it was 70.1% (inactive); in assay [4] (10 µM), 60.9% (inactive); in assay [6] (10 µM) it was 23.7% (inactive); in assay [8] (10 µM), 42.1% (inactive). In assay [7] (10 µM), the growth was 38.1% (inactive).
With `CCCCCCCCCCCCSC(=NC)NC`, the growth in assay [1] (10 µM) is -7.65% (active) and 49.6% (inactive); in assay [2] (10 µM), 45.3% (inactive) and 86.4% (inactive); in assay [3] (10 µM), -15.7% (active) and 43.4% (inactive); in assay [4] (10 µM), -25.5% (active) and 32.3% (inactive); in assay [6] (10 µM), 1.94% (active) and 47.4% (inactive); in assay [8] (10 µM), -54.8% (active) and -34.7% (active). Moreover, the growth in assay [7] (10 µM) was 17.1% (inactive) and 44.8% (inactive).
In the case of `CS(=O)(=O)OC1CC(n2ccc(=O)[nH]c2=O)OC1COC(c1ccccc1)(c1ccccc1)c1ccccc1` (configuration not stated), the growth in assay [1] (10 µM) was 96.7% (inactive); in assay [2] (10 µM) it was 99.4% (inactive); in assay [3] (10 µM), 125% (inactive); in assay [4] (10 µM), 105% (inactive); in assay [6] (10 µM) it was 92.9% (inactive); in assay [8] (10 µM) it was 106% (inactive). In assay [7] (10 µM), the growth is 93.5% (inactive).
